Unmarked numbers belong to inactive results. Results filed as inconclusive are left out. Where a call stands in place of a potency, no number is given. Activity calls are given as the source filed them. Unless noted, calls come from the whole dose curve; as a rule, active = well fitted curve in the direction sought with a large enough effect in the repeat runs; inconclusive = weak or mixed curves; inactive = no such curve, though single readings can be large; an effect the other way counts as inactive or inconclusive.
Columns and labels:
[1] = biological target: Nuclear receptor subfamily 1 group I member 3 (Homo sapiens) (UniProt Q14994); assay: qHTS assay to identify small molecule antagonists of the constitutive androstane receptor (CAR) signaling pathway (AID 1224838); note: nearly all actives have a fitted effect of over 40% in size; note: potency is the fitted concentration of half-maximal effect
In short: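 CITCO-stimulated (50 nM final) HepG2 cells stably transfected with hCAR and CYP2B6-2.2kb luciferase were exposed to compounds at 15 concentrations for 24 h at 37 C/5% CO2. A luciferase reagent was added and luminescence recorded after 30 min.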

[2] = biological target: Nuclear receptor subfamily 1 group I member 3 (Homo sapiens) (UniProt Q14994); assay: qHTS assay to identify small molecule agonists of the constitutive androstane receptor (CAR) signaling pathway (AID 1224839); note: nearly all actives have a fitted effect of over 15% in size; note: potency is the fitted concentration of half-maximal effect;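 for activation: HepG2 cells stably carrying human CAR and a CYP2B6 luciferase reporter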
In short: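 Luminescent ONE-Glo read-out after 24 hr, 37 C exposure of double-stable HepG2-CYP2B6-hCAR reporter cells to a 15-point compound series, in the presence of 0.75 uM PK11195 (final).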

[3] = qHTS assay to identify small molecule antagonists of the estrogen related receptor signaling pathway with the pleiotropic PPARgamma coactivator (PGC) from Tox21 10K library - cell viability counter screen (AID 1224840; active = well fitted cell-killing curve with a large enough effect in the repeat runs, not every such curve was filed as active; note: nearly all actives have a fitted effect of over 40% in size; note: potency is the fitted concentration of half-maximal effect)
In short: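 Viability counter screen, PGC/ERR cells: 17.5 h compound exposure at 37 C, CellTiter-Fluor fluorescence endpoint.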

[4] = biological target: Thyrotropin receptor (Homo sapiens) (UniProt P16473); assay: qHTS assay to identify small molecule agonists of the thyroid stimulating hormone receptor (TSHR) signaling pathway (AID 1224843; calls by dose curve; note: nearly all actives have a fitted effect of over 45% in size; note: potency is the fitted concentration of half-maximal effect)
In short: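 A cell-based cAMP HTRF format was run in TSHR-transfected HEK293 cells, 800 per well. Treatment: 30 min, room temperature. Detection: 1 h with labelled cAMP and anti-cAMP cryptate. Concentration-response over 15 points, three replicates.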

[5] = qHTS assay to identify small molecule agonists of the hypoxia (HIF-1) signaling pathway - cell viability counter screen (AID 1224844; calls by dose curve; note: nearly all actives have a fitted effect of over 50% in size; note: potency is the fitted concentration of half-maximal effect)
In short: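 Same wells as the HIF-1 reporter screen; ME-180 cells carrying HRE-bla, 17 hr treatment at 37C; CellTiter-Glo luminescence read after 30 min at room temperature.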

[6] = qHTS assay to identify small molecule agonists of H2AX (AID 1224845; active = well fitted activation curve with a large enough effect in the signal ratio in the repeat runs, not every such curve was filed as active; the % refers to the signal ratio)
In short: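 Phospho-H2AX Ser139 measured by HTRF (ex 320 nm; em 665 and 620 nm) after 24 hr antibody incubation. Compounds, 15 concentrations, 0.76% DMSO, were applied to CHO-K1 cells for 3hr at 37C before lysis.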

[7] = qHTS assay to identify small molecule agonists of the hypoxia (HIF-1) signaling pathway (AID 1224846; active = well fitted activation curve with a large enough effect in the signal ratio in the repeat runs, not every such curve was filed as active; the % refers to the signal ratio)
In short: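 In ME-180 cells bearing an HRE-bla construct, 17 h treatment with DMSO-dissolved compounds at 37C was followed by CCF4-AM loading to quantify reporter induction.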

[8] = qHTS assay to identify small molecule agonists of H2AX - cell viability counter screen (AID 1224847; calls by dose curve; note: nearly all actives have a fitted effect of over 30% in size; note: potency is the fitted concentration of half-maximal effect)
In short: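 Counter-screen for viability: CellTiter-Glo ATP luminescence read after 3 h compound treatment (15-point titration, 0.76% DMSO final) of CHO-K1 cells at 37C, with 30 min room-temperature reagent incubation.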

[9] = qHTS RealTime-Glo MT Cell Viability Assay in HepG2 cells - 24 hour (AID 1224867); note: nearly all actives have a fitted effect of over 50% in size; note: potency is the fitted concentration of half-maximal effect
In short: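 HepG2 cells (600/well) were dispensed with RealTime-Glo reagents, incubated 5 h at 37 °C, then treated with compounds in DMSO for up to 40 h. Nonlytic NanoLuc luminescence reflecting viable cells was read at each stated time point.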

[10] = qHTS RealTime-Glo MT Cell Viability Assay in HEK293 cells - 32 hour (AID 1224868); note: nearly all actives have a fitted effect of over 50% in size; note: potency is the fitted concentration of half-maximal effect
In short: (§1)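 HEK293 cells seeded with NanoLuc/prosubstrate reagent, rested 5 h at 37 C, then dosed and kept at 37 C up to 40 h. Nonlytic real-time luminescence from viable cells read at 0, 8, 16, 24, 32 and 40 h.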

[11] = A CellTox Green Cytotoxicity Assay to monitor cytotoxicity in HEK293 cells - 0 hour (AID 1224869); note: nearly all actives have a fitted effect of over 50% in size
In short: (§2)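 Homogeneous no-lysis format: HEK293 cell suspension mixed with CellTox Green reagent, seeded, incubated 5 h at 37 C/5% CO2, then dosed by pintool with compound in DMSO.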

[12] = qHTS RealTime-Glo MT Cell Viability Assay in HepG2 cells - 40 hour (AID 1224870); note: nearly all actives have a fitted effect of over 50% in size; note: potency is the fitted concentration of half-maximal effect
In short: (§3)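 Real-time viability: cells seeded at 600 per well together with NanoLuc and cell-permeant prosubstrate, compounds added after 5 h incubation. Luminescence tracked at 0, 8, 16, 24, 32 and 40 h of exposure.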

[13] = A CellTox Green Cytotoxicity Assay to monitor cytotoxicity in HEK293 cells - 40 hour (AID 1224871); note: nearly all actives have a fitted effect of over 45% in size; note: potency is the fitted concentration of half-maximal effect
In short: as §2

[14] = qHTS RealTime-Glo MT Cell Viability Assay in HEK293 cells - 16 hour (AID 1224872); note: nearly all actives have a fitted effect of over 50% in size; note: potency is the fitted concentration of half-maximal effect
In short: as §1

[15] = qHTS RealTime-Glo MT Cell Viability Assay in HepG2 cells - 8 hour (AID 1224873); note: nearly all actives have a fitted effect of over 55% in size
In short: as §3

[16] = qHTS assay to identify small molecule antagonists of the estrogen related receptor signaling pathway with the pleiotropic PPARgamma coactivator (PGC) from Tox21 10K library (AID 1224841; call rule not given here; note: potency is the fitted concentration of half-maximal effect)
In short: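 In the PGC/ERR line, DMSO solutions of test chemicals are pin-delivered to 2,000 cells/well six hours after dispensing. Following eighteen hours' incubation, One-Glo reagent is added and luminescence recorded.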

[17] = qHTS assay to identify small molecule agonists of the estrogen related receptor signaling pathway with the pleiotropic PPARgamma coactivator (PGC) from Tox21 10K library (AID 1224842); note: nearly all actives have a fitted effect of over 15% in size; note: potency is the fitted concentration of half-maximal effect
In short: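 Luminescence from One-Glo (30 min, room temperature) measured after PGC/ERR cells had 18 h at 37 C with pinned compound (23 nL in DMSO). Cells had been seeded at 2,000 per well and pre-incubated 6 h.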

[18] = qHTS assay to identify small molecule antagonists of the estrogen related receptor (ERR) signaling pathway from Tox21 library (AID 1224848); note: nearly all actives have a fitted effect of over 50% in size; note: potency is the fitted concentration of half-maximal effect
In short: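 ERR cell line, 2,000 cells/well. 6 h settle, then compound (DMSO) added; 18 h at 37 C; ONE-Glo luminescence after 30 min RT.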

[19] = qHTS assay to identify small molecule agonists of the estrogen related receptor (ERR) signaling pathway from Tox21 library (AID 1224849; calls by dose curve; note: nearly all actives have a fitted effect of over 15% in size); conditions: ERR reporter cell line, ONE-Glo luciferase, 18 h; at 92.4 µM (top of the series) unless noted
In short: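 Reporter cells (ERR, NTP source) treated with Tox21 10K compounds 18 h, 37 C. Readout: ONE-Glo luminescence, 30 min RT.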

Chain of Thyrotropin receptor (Homo sapiens) (P16473 whole entry, looked up): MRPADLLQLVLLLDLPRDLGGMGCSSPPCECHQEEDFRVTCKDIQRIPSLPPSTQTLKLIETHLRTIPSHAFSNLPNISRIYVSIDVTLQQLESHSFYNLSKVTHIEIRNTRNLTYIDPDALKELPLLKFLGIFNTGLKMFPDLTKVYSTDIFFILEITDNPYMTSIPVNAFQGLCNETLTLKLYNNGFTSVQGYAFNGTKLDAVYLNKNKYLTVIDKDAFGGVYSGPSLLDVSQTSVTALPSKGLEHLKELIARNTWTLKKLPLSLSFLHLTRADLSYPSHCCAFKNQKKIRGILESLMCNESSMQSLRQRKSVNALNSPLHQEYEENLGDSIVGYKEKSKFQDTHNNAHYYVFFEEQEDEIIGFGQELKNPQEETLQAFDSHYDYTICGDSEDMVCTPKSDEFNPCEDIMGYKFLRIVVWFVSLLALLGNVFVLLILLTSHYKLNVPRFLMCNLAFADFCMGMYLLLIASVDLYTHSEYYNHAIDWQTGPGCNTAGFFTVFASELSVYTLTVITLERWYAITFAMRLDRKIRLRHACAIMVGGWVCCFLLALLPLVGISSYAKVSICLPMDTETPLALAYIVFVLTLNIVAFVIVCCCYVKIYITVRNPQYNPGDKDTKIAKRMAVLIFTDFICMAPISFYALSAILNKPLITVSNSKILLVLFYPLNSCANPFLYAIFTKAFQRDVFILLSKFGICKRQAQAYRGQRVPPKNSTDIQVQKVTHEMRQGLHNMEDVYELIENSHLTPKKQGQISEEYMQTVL
Chain of Nuclear receptor subfamily 1 group I member 3 (Homo sapiens) (Q14994 whole entry, looked up): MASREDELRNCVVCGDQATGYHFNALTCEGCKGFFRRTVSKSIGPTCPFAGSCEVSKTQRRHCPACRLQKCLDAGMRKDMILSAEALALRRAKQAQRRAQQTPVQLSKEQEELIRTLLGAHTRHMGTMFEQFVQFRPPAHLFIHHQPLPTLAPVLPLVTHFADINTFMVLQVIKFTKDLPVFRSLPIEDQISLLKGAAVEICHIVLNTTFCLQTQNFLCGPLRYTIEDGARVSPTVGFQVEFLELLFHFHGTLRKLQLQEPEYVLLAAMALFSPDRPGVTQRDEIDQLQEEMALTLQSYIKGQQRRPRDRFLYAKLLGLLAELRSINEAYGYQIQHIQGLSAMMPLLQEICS

| Structure (SMILES) | Potency [1] | Potency [2] | Potency [3] | Potency [4] | Potency [5] | Potency [6] | outcome [7] | Potency [8] | Potency [9] | Potency [10] | Potency [11] | Potency [12] | Potency [13] | Potency [14] | Potency [15] | Potency [16] | Potency [17] | Potency [18] | activity change, positive = activation [19] |
| --- | --- | --- | --- | --- | --- | --- | --- | --- | --- | --- | --- | --- | --- | --- | --- | --- | --- | --- | --- |
| COC(=O)CC#N | inactive | inactive | inactive | inactive | inactive | inactive | inactive | inactive | inactive | inactive | inactive | inactive | inactive | inactive | inactive | – | – | – | – |
| CN(C)c1ccc(N=Nc2ccccc2C(=O)O)cc1 | inactive | 10.9 µM (active) | 27.3 µM (active) | – | – | – | – | – | – | inactive | inactive | – | – | inactive | – | – | – | – | – |
| Clc1ccc(C(Cn2ccnc2)OCc2ccsc2Cl)c(Cl)c1 (stereo unspecified) | inactive | 23.7 µM (active) | – | – | inactive | – | – | – | – | 19 µM (active) | inactive | – | – | 15.1 µM (active) | – | 18.8 µM (active) | inactive | 18.8 µM (active) | -53.5% [at 42.5 µM] |
| CCC1(c2cnc[nH]2)Cc2ccccc2C1 | inactive | inactive | – | – | inactive | inactive | – | inactive | inactive | inactive | inactive | inactive | inactive | inactive | inactive | – | – | – | – |
| CN1[C@@H]2CC[C@H]1CC(OC(=O)C(CO)c1ccccc1)C2 (stereo partly specified) | inactive | – | inactive | – | – | inactive | – | inactive | inactive | inactive | – | – | inactive | inactive | inactive | – | – | – | – |
| O=C(O)CC(=O)O | inactive | – | inactive | inactive | – | inactive | inactive | inactive | inactive | inactive | inactive | inactive | – | inactive | inactive | – | – | – | – |
| CS(C)(=O)=O | inactive | inactive | inactive | inactive | inactive | – | inactive | inactive | inactive | inactive | – | inactive | – | inactive | – | – | inactive | inactive | – |
| Cc1ccc(CCn2c3c(c4cc(Cl)ccc42)CN(C)CC3)cn1 | inactive | inactive | – | – | – | inactive | inactive | inactive | inactive | 19 µM (active) | inactive | inactive | inactive | – | inactive | inactive | 9.44 µM (active) | inactive | 48.3% [at 42.5 µM] (active) |
| NCCCC(O)(P(=O)(O)O)P(=O)(O)O | inactive | inactive | inactive | inactive | inactive | inactive | inactive | inactive | inactive | inactive | inactive | inactive | inactive | inactive | inactive | – | – | – | – |
| CC=O | 36 µM (active) | inactive | 25.5 µM (active) | – | 40.7 µM (active) | – | – | 14.9 µM (active) | 51.3 µM (active) | 0.575 µM (active) | inactive | 32.3 µM (active) | 51.3 µM (active) | 4.57 µM (active) | – | – | – | – | – |
| CC1=C(/C=C/C(C)=C/C=C/C(C)=C\C=O)C(C)(C)CCC1 | inactive | 23 µM (active) | – | 10.3 µM (active) | inactive | – | inactive | 107 µM (active) | inactive | 46.4 µM (active) | inactive | inactive | – | – | inactive | – | – | – | – |
| O=C(O)Cc1ccc(OCCNC[C@H](O)c2ccccc2)cc1 | inactive | inactive | inactive | inactive | inactive | – | inactive | inactive | inactive | inactive | inactive | inactive | inactive | inactive | inactive | – | – | – | – |
| CCOC(=O)C1=C(C)NC(C)=C(C(=O)OCC)C1c1ccccc1/C=C/C(=O)OC(C)(C)C | inactive | – | – | inactive | – | – | – | – | – | – | inactive | – | inactive | inactive | – | – | inactive | 13.3 µM (active) | -56.8% [at 42.5 µM] |

From PubChem BioAssay (Tox21)
